Unmarked numbers belong to inactive results. How the calls were made is not given here.
Assay: fibrin DD(E) binders, counter-screen IC50, biochemical, fluorescence polarization, dose response, counter-screen for fibrin DD(E)-Tn6 binding project, late-stage follow-up (AID 1053128)
Conditions: Fluorescence polarization counterscreen, Tn6 peptide/DD(E) assay

Structure (SMILES)	IC50 [µM]
CCn1c(CSc2n[nH]c(N)n2)nc2cc(C(=O)O)ccc21	> 83.3
Cc1cc(C)c(S(=O)(=O)NCCn2c(C)cc3ccccc32)c(C)c1	> 83.3
N#CC1=C(N)Oc2ccc3ccc(O)cc3c2C1c1ccsc1 (stereo not given)	> 83.3
Cc1cc2c(cc1S(=O)(=O)N1CCN(c3cccc(C)c3C)CC1)OCCN2C	> 83.3
NS(=O)(=O)c1ccc(NS(=O)(=O)c2ccc(NC(=O)c3ccc(-c4ccccc4)cc3)cc2)cc1	> 83.3
Cc1cc2cc(CNC(=O)c3ccc(S(=O)(=O)N4CCOCC4)cc3)ccc2n1C	> 83.3
COc1ccc2ccccc2c1C(O)c1nccn1C (stereo not given)	> 83.3
Cc1cc2cc(CNS(=O)(=O)c3ccc4ccccc4c3)ccc2n1C	> 83.3
O=C(O)CCCNc1cc(N2CCN(C(=O)c3ccco3)CC2)c2noc3c2c1C(=O)c1ccccc1-3	> 83.3
CN1C(=O)NC(c2ccccc2[N+](=O)[O-])C2=C1CCCC2=O (stereo not given)	> 83.3

Reference: PubChem BioAssay AID1053128 (The Scripps Research Institute Molecular Screening Center, 2014)
